{"source": "PubChem BioAssay (NCATS)", "note": "Records with an inconclusive call do not appear. Unmarked numbers belong to inactive results. Calls of active or inactive are those of the source. The call rests on the fitted dose curve; in most records, active means well fitted cell-killing curve with a large enough effect; inconclusive means small, poorly fitted or top-dose-only effect; inactive means no such curve, though single readings can be large or run the other way. Potency means the concentration at half of the fitted maximal effect."}
{"assay": "qHTS of pediatric cancer cell lines to identify multiple opportunities for drug repurposing: Primary screen for NB1643 cells (AID 1347099); further: nearly all actives have a fitted effect of over 50% in size;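 on activity change, negative = cytotoxic: plate controls were DMSO neutral control for no effect and bortezomib positive control for full effect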", "conditions": "NB1643 neuroblastoma viability, CellTiter-Glo luminescence, 48 h; series mostly up to 46 µM; activity change, negative = cytotoxic: at the top concentration", "how_it_was_run": "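500-1,000 cells/well; 5 h pre-incubation 37 °C/5% CO2; compound pinned; 48 h; CellTiter-Glo, 15 min RT; luminescence. MIPE 11-pt from 0.78 nM, NPC 8-pt from 0.59 nM final. Bortezomib 2.3 µM final as positive control.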", "units": {"activity change, negative = cytotoxic": "%"}}
{"smiles": "CC(=O)c1cc2ccccc2s1", "activity change, negative = cytotoxic": 14.3}
{"smiles": "O=c1[nH]c(=O)n([C@H]2O[C@H](CO)[C@@H](O)[C@@H]2O)cc1/C=C\\Br", "activity change, negative = cytotoxic": 12.6}
{"smiles": "CCCCCCCCCCCC[N+](C)(C)Cc1ccccc1", "Potency": "6.68 µM (active)"}
{"smiles": "CC1CC(=O)NN=C1c1ccc(NCC(C)(C)NCC(O)COc2cc(Cl)ccc2C#N)cc1", "note": "(stereo not drawn)", "activity change, negative = cytotoxic": -0.985}
{"smiles": "Clc1ccc2c(c1)Nc1ccccc1S2", "activity change, negative = cytotoxic": -0.165}
{"smiles": "O=[N+]([O-])c1cncn1CCN1CCOCC1", "activity change, negative = cytotoxic": 14.7}
{"smiles": "CCCc1c2oc(C(=O)O)cc(=O)c2cc2c(=O)cc(C(=O)O)n(CC)c12", "activity change, negative = cytotoxic": 14.3}
{"smiles": "CCO[C@H](Cc1ccc(OCCc2ccc(OS(C)(=O)=O)cc2)cc1)C(=O)O", "activity change, negative = cytotoxic": 14.1}
{"smiles": "COc1cc(OC)nc(O[C@H](C(=O)O)C(OC)(c2ccccc2)c2ccccc2)n1", "activity change, negative = cytotoxic": 0}
{"smiles": "CC1CCCCN1CCCOC(=O)c1ccc(OC2CCCCC2)cc1", "note": "(stereo not drawn)", "activity change, negative = cytotoxic": 6.69}
{"smiles": "CN(C)CCCOC1(Cc2ccccc2)CCCCCC1", "activity change, negative = cytotoxic": 8}
{"smiles": "CCCCC(O)/C=C(C)/C=C/C=C/C(=O)N1CCCC1=O", "note": "(stereo not drawn)", "activity change, negative = cytotoxic": 16.8}
{"smiles": "NS(=O)(=O)c1cc2c(cc1Cl)CN(C1CCCCC1)C2=O", "activity change, negative = cytotoxic": 13.9}
{"smiles": "O=C1[C@@H]2[C@H]3CC[C@H](C3)[C@@H]2C(=O)N1CCCCN1CCN(c2ncccn2)CC1", "activity change, negative = cytotoxic": 0}
{"smiles": "CO[C@@]1(NC(=O)CSC[C@@H](N)C(=O)O)C(=O)N2C(C(=O)O)=C(CSc3nnnn3C)CS[C@@H]21", "activity change, negative = cytotoxic": -1.15}
{"smiles": "CCCCCCCCCCCCCCCCCCN(C)C", "activity change, negative = cytotoxic": -0.32}
{"assay": "qHTS of pediatric cancer cell lines to identify multiple opportunities for drug repurposing: Primary screen for LAN-5 cells (AID 1347100);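 on activity change, negative = cytotoxic: plate controls were DMSO neutral control for no effect and bortezomib positive control for full effect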", "conditions": "LAN-5 neuroblastoma viability, CellTiter-Glo luminescence, 48 h; series mostly up to 46 µM; activity change, negative = cytotoxic: at the top concentration", "how_it_was_run": "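Cells (500-1,000/well) in growth media were settled 5 h at 37 degrees C, then given compounds for 48 h. Viability was read as CellTiter-Glo luminescence. Primary runs used MIPE at 11 points (0.78 nM-46 µM) and NPC at 8 points (0.59 nM-46 µM); follow-ups used 11 points.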", "units": {"activity change, negative = cytotoxic": "%"}}
{"smiles": "C[C@@]12CCC[C@H]1[C@@H]1CC[C@H]3C[C@@H](O)CC[C@]3(C)[C@H]1CC2", "activity change, negative = cytotoxic": -13.6}
{"smiles": "CCOC(=O)OCC/C(SC(=O)OCC)=C(\\C)N(C=O)Cc1cnc(C)nc1N", "activity change, negative = cytotoxic": 26.4}
{"smiles": "CO/N=C(\\C(=O)O)c1csc(NC(=O)CCl)n1", "activity change, negative = cytotoxic": 23.1}
{"smiles": "Nc1ncnc2nc[nH]c12", "activity change, negative = cytotoxic": 58.8}
{"smiles": "O=C(CCCl)NCc1ccccc1", "activity change, negative = cytotoxic": 15.6}
{"smiles": "Cc1nc(C2CCCCC2)c(-c2ccc(S(N)(=O)=O)c(F)c2)o1", "activity change, negative = cytotoxic": -3.07}
{"smiles": "CC1(C)O[C@@H]2C[C@H]3[C@@H]4CCC5=CC(=O)C=C[C@]5(C)[C@@]4(F)[C@@H](O)C[C@]3(C)[C@]2(C(=O)CO)O1", "activity change, negative = cytotoxic": 10.5}
{"smiles": "CC(C)(C)CC(=O)OCC(=O)[C@@]1(O)CC[C@H]2[C@@H]3CCC4=CC(=O)C=C[C@]4(C)[C@H]3[C@@H](O)C[C@@]21C", "activity change, negative = cytotoxic": -26.3}
{"smiles": "O=C1Nc2cc(Cl)ccc2Oc2ccccc21", "activity change, negative = cytotoxic": 5.64}
{"smiles": "CC(COc1ccccc1)NN", "note": "(stereo not drawn)", "activity change, negative = cytotoxic": -7.71}
{"smiles": "CC(C)=CCC/C(C)=C/CC/C(C)=C/C(=O)OCC(=O)[C@@]1(O)CC[C@H]2[C@@H]3CCC4=CC(=O)C=C[C@]4(C)[C@H]3[C@@H](O)C[C@@]21C", "Potency": "13.3 µM (active)"}
{"smiles": "CCc1cc(S(=O)(=O)O)c2cc(C(C)C)cccc1-2", "activity change, negative = cytotoxic": 12.1}
{"smiles": "CC1c2ccccc2CN1NC(=O)c1ccc(Cl)c(S(N)(=O)=O)c1", "note": "(stereo not drawn)", "activity change, negative = cytotoxic": -11.5}
{"smiles": "O=C(O)c1[nH]n(-c2ccc(S(=O)(=O)O)cc2)c(=O)c1N=Nc1ccc(S(=O)(=O)O)cc1", "activity change, negative = cytotoxic": -3.27}
{"smiles": "CC(CC(C#N)(c1ccccc1)C(C)C)N(C)C", "note": "(stereo not drawn)", "activity change, negative = cytotoxic": -5.92}
{"smiles": "CN(CC1(C)CCCO1)S(=O)(=O)c1ccc(Cl)c(S(N)(=O)=O)c1", "note": "(stereo not drawn)", "activity change, negative = cytotoxic": 6.89}
{"smiles": "C[C@H]1C[C@H]2[C@@H]3CCC4=CC(=O)C=C[C@]4(C)[C@H]3C(=O)C[C@]2(C)[C@@]1(O)C(=O)CO", "activity change, negative = cytotoxic": -13.1}
{"smiles": "CC(=O)c1cc2ccccc2s1", "activity change, negative = cytotoxic": 4.9}
{"smiles": "O=c1[nH]c(=O)n([C@H]2O[C@H](CO)[C@@H](O)[C@@H]2O)cc1/C=C\\Br", "activity change, negative = cytotoxic": 0.725}
{"smiles": "O=C(c1ccco1)N1CCNCC1", "activity change, negative = cytotoxic": -9.93}
{"smiles": "CCCCCCCCCCCC[N+](C)(C)Cc1ccccc1", "activity change, negative = cytotoxic": 21.9}
{"smiles": "CC1CC(=O)NN=C1c1ccc(NCC(C)(C)NCC(O)COc2cc(Cl)ccc2C#N)cc1", "note": "(stereo not drawn)", "activity change, negative = cytotoxic": -10.9}
{"smiles": "Clc1ccc2c(c1)Nc1ccccc1S2", "activity change, negative = cytotoxic": 5.92}
{"smiles": "CCC1(c2cnc[nH]2)Cc2ccccc2C1", "activity change, negative = cytotoxic": 1.62}
{"smiles": "O=[N+]([O-])c1cncn1CCN1CCOCC1", "activity change, negative = cytotoxic": -1.84}
{"smiles": "CCCc1c2oc(C(=O)O)cc(=O)c2cc2c(=O)cc(C(=O)O)n(CC)c12", "activity change, negative = cytotoxic": 14}
{"smiles": "CCO[C@H](Cc1ccc(OCCc2ccc(OS(C)(=O)=O)cc2)cc1)C(=O)O", "activity change, negative = cytotoxic": -0.0759}
{"smiles": "COc1cc(OC)nc(O[C@H](C(=O)O)C(OC)(c2ccccc2)c2ccccc2)n1", "activity change, negative = cytotoxic": 27.9}
{"smiles": "CC1CCCCN1CCCOC(=O)c1ccc(OC2CCCCC2)cc1", "note": "(stereo not drawn)", "activity change, negative = cytotoxic": 0.633}
{"smiles": "CN(C)CCCOC1(Cc2ccccc2)CCCCCC1", "activity change, negative = cytotoxic": -2.09}
{"smiles": "CCCCC(O)/C=C(C)/C=C/C=C/C(=O)N1CCCC1=O", "note": "(stereo not drawn)", "activity change, negative = cytotoxic": 22.2}
{"smiles": "NS(=O)(=O)c1cc2c(cc1Cl)CN(C1CCCCC1)C2=O", "activity change, negative = cytotoxic": 12.6}
